Rows were chosen to be rich in hits. Some 3.5% of all compounds tested hit in one or more screens of this group.
GPR151 ag – activators of human GPR151; Q8TDV0; PathHunter beta-arrestin GPR151 cells, luminescence; activation, % at 11.2 µM; hit rate 1% among 650,000; AID 1508602; in the data active = activation above about 4.9%
MITF primary – inhibitors of human MITF; O75030; AlphaScreen MITF homodimerization, bead proximity signal; inhibition, % at 2.6 µM; hit rate 0.91% among 650,000; AID 1259374; in the data active = inhibition above about 50%
FBW7 act – activators of human E3 ligase FBW7; Q969H0; AlphaScreen FBW7–phospho-cyclin E peptide binding, activator screen; normalized activity (activation), % at 26.1 µM; hit rate 0.13% among 650,000; AID 1259310; in the data active = normalized activity above about 1.9%;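 note: purified mutant Fbw7 with reduced substrate affinity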
TEAD-YAP block – TEAD-YAP interaction inhibition. HEK-TIYL cells, TEAD-Gal4/YAP UAS-luciferase luminescence. inhibition, % at 9.12 µM. hit rate 1.4% among 640,000; in the data active = inhibition above about 32%
GPR151 conf act – confirmation of human GPR151 activators; shares compounds with GPR151 ag; GPR151 PathHunter beta-arrestin cells, luminescence, 90 min; % of EA-reagent control over plate median; activation, % at 11.2 µM; 6,700 tested, under 10 active; AID 1508609;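 active = mean percent activation across replicates above the confirmation screen cutoff of 4.91%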
GPR119 ag – counter-screen for GPR151 activators: effect on human GPR119. hit rate 0.3% among 6,700. activation, % at 11.2 µM. shares compounds with GPR151 ag. GPR119 PathHunter beta-arrestin cells, luminescence, 90 min; 0 = compound-well median, 100 = enzyme-acceptor control;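 active = mean percent activation in the counterscreen above 29.09%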;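 note: counterscreen on off-target GPR119 to flag nonselective hits from the GPR151 activator screen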
Target sequence (Q8TDV5 whole entry, looked up): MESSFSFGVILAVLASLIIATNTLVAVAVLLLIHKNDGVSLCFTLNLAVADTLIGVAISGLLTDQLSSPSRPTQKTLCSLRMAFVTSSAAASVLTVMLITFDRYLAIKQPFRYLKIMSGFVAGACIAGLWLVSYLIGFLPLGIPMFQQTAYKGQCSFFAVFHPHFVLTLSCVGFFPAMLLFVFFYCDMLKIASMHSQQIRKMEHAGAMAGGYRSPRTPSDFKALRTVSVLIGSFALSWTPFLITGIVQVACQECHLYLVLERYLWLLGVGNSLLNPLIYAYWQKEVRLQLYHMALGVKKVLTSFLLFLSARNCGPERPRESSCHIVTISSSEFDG
Numbers stand for hits; 0 = inactive; - = no result given.

SMILES	GPR151 ag	MITF primary	FBW7 act	TEAD-YAP block	GPR151 conf act	GPR119 ag
COc1ccc(N2C(=O)NC(=O)/C(=C\c3ccc(O)c([N+](=O)[O-])c3)C2=O)cc1	5.8	0	0	0	0	0
CCOC(=O)C1CCCN(C(=O)Cc2c(F)cccc2Cl)C1 (stereo unspecified)	0	0	0	0	-	-
COc1ccccc1N1CCN(C2CCCN(Cc3ccccc3O)C2)CC1 (stereo unspecified)	8.0	0	0	0	0	0
C=CCN(c1ccccc1)S(=O)(=O)c1ccc(F)c(C(=O)Nc2ccc(CC)cc2)c1	0	0	0	0	-	-
CC(=O)c1ccc(NC(=O)COC(=O)c2ccc3c(c2)nc(C)n3-c2ccccc2)cc1	7.1	0	0	0	0	0
FC(F)(F)c1ccc(Cn2cnc3c(NCc4cccc(C(F)(F)F)c4)nc(N4CCOCC4)nc32)cc1	0	0	0	0	-	-
O=C(Cn1ncc2c(Cl)cccc21)NCc1cccc(Br)c1	6.5	0	0	0	0	0
COc1ccc(C(=O)NCCOc2ccccc2OC)cc1OC	0	0	0	0	-	-
COc1ccc(NC(=O)/C(=C\c2ccccc2)NC(=O)c2ccccc2)cc1	0	0	0	0	-	-
COc1ccc(C(=O)N2CCN(S(=O)(=O)c3cc4c5c(c3)CCC(=O)N5CCC4)CC2)cc1	5.7	0	0	0	0	0
C/C=C/COC(=O)C1=C(C)NC(=O)NC1c1ccc(OC)cc1 (stereo unspecified)	0	0	0	0	-	-
Nc1nc(NC(=O)C(Cl)(Cl)Cl)nn1-c1ccccc1	7.0	0	0	0	0	0
O=C(COc1ccccc1-c1ccccc1)NNC(=O)COc1ccccc1[N+](=O)[O-]	7.1	0	0	0	0	0
COc1ccc(S(=O)(=O)NCCOC23CC4CC(CC(C4)C2)C3)cc1C	5.3	0	0	0	0	0
Cc1c(Cl)cccc1NC(=O)C(=O)NCC(C)O (stereo unspecified)	0	0	0	0	-	-
CCc1ccc(-n2c(=S)sc3c(=O)n(-c4ccccc4)c(SCc4ccccc4C)nc32)cc1	0	0	0	0	-	-
Cc1ccc(CNC(=O)C2(c3ccc(Cl)cc3)CCC2)n1C	0	0	0	0	-	-
O=C(O)CN(CCN(CC(=O)O)CC(=O)O)CC(=O)O	0	0	0	0	-	-
C=CCOC(=O)C1C(c2cccc(Br)c2)c2c([nH][nH]c2=O)CC1(C)O (stereo unspecified)	6.0	0	0	0	0	0
CCn1cc(CN2CCN(Cc3ccc(C)cc3)C(CCO)C2)cn1 (stereo unspecified)	0	0	0	0	-	-
Nc1ccc2oc(-c3cccc(Br)c3)nc2c1	0	0	0	0	-	-
O=C(c1nc2ccc(Cl)cn2c1CNCC1COCCO1)N1CCc2ccccc2C1 (stereo unspecified)	9.8	0	0	0	0	0
CCc1ccccc1NC(=O)CCCC(=O)OCC(=O)c1ccc([N+](=O)[O-])cc1	5.5	0	0	0	0	0
COc1ccccc1NS(=O)(=O)c1ccc(Cl)c(C(=O)Nc2ccc(Cl)cc2)c1	9.6	0	0	0	0	0
CCOc1ccc(CN2CCC(C(=O)N3CCCC3)CC2)cc1	0	0	0	0	-	-
SMILES	GPR151 ag	MITF primary	FBW7 act	TEAD-YAP block	GPR151 conf act	GPR119 ag
O=C(CSc1ncccc1-c1nc2ccccc2[nH]1)NCc1ccco1	0	0	0	0	-	-
CC(=O)Nc1ccc(NC(=O)C(C)Oc2cccc(C)c2)cc1 (stereo unspecified)	0	0	0	0	-	-
O=C(CCc1ccccc1)N/N=C/c1ccccc1O	5.9	0	0	0	0	0
NC(=O)C1(N2CCCCC2)CCN(S(=O)(=O)c2ccc(Cl)cc2)CC1	5.4	0	0	0	0	0
COc1ccc(CCN(C(=O)/C=C/C(=O)O)C2CC(=O)N(c3ccc(Br)cc3)C2=O)cc1OC (stereo unspecified)	0	0	0	0	-	-
CC(C)(C)c1nnc(Nc2ccccc2Cl)[nH]c1=O	0	0	0	0	-	-
CCn1nnc2c(Nc3cccc(C)c3)ncnc21	0	0	0	0	-	-

High-throughput results: PubChem BioAssay, The Scripps Research Institute Molecular Screening Center
